# Measurements taken from the supplement of paper PMC10849652.
# Targets with a hit are over-represented here; the source holds about 7,900 in all. About 0.6% of all pairs of compound and target were hits. A number with no mark means an inactive call.
# What was measured:
# Assay in all cases: log2 fold change, soluble protein after heating vs DMSO (PISA); higher = thermal stabilisation; K562 cells, 10 uM, 30 min; active = over 0.2 and 3.5 SD of the protein, either way, in both replicates (recomputed)
# [1] = compound: NC(=O)Nc1cc(-c2cccc(F)c2)sc1C(=O)N[C@H]1CCCNC1
# Procedure, shortened: (§1)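 Values are thermal stability changes relative to control samples and are taken from duplicates. They are stated as log2 fold changes. Before quantification by TMTpro 16plex LC-MS/MS with equalised channel sums, K562 cells at 2×10^6 cells/mL were treated with 10 μM compound for 30 min, heated in aliquots for 3 min across 48°C-58°C, pooled, extracted in PBS with 0.5% NP-40 at 4°C, and centrifuged at 21,000xg for 90 min to give the soluble supernatant.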
# [2] = compound: NC(=O)c1cnc(N[C@@H]2CCCC[C@@H]2N)nc1Nc1cccc(-n2nccn2)c1
# Procedure, shortened: as §1
# [3] = compound: NC1(c2ccc(-c3nc4ccn5c(=O)[nH]nc5c4cc3-c3ccccc3)cc2)CCC1
# Procedure, shortened: as §1
# [4] = compound: NCC(=O)Nc1ccc(-n2nc(C(F)(F)F)cc2-c2ccc3c(ccc4ccccc43)c2)cc1
# Procedure, shortened: as §1
# entinostat = compound: Nc1ccccc1NC(=O)c1ccc(CNC(=O)OCc2cccnc2)cc1 [entinostat]
# Procedure, shortened: as §1
# citarinostat = compound: O=C(CCCCCCNC(=O)c1cnc(N(c2ccccc2)c2ccccc2Cl)nc1)NO [citarinostat]
# Procedure, shortened: as §1
# silmitasertib = compound: O=C(O)c1ccc2c(c1)nc(Nc1cccc(Cl)c1)c1ccncc12 [silmitasertib]
# Procedure, shortened: as §1
# [5] = compound: O=C1NC(=O)C(c2cnc3ccccn23)=C1c1cn2c3c(cc(F)cc13)CN(C(=O)N1CCCCC1)CC2
# Procedure, shortened: as §1
# [6] = compound: c1cc(OCCN2CCCCC2)cc(-c2n[nH]c3ccc(-c4nnc[nH]4)cc23)c1
# Procedure, shortened: as §1
# entospletinib = compound: c1cn2cc(-c3ccc4cn[nH]c4c3)nc(Nc3ccc(N4CCOCC4)cc3)c2n1 [entospletinib]
# Procedure, shortened: as §1
# vorinostat = compound: O=C(CCCCCCC(=O)Nc1ccccc1)NO [vorinostat]
# Procedure, shortened: as §1
# Sequence of UniProt Q9NYL2 (Q9NYL2 whole entry, looked up): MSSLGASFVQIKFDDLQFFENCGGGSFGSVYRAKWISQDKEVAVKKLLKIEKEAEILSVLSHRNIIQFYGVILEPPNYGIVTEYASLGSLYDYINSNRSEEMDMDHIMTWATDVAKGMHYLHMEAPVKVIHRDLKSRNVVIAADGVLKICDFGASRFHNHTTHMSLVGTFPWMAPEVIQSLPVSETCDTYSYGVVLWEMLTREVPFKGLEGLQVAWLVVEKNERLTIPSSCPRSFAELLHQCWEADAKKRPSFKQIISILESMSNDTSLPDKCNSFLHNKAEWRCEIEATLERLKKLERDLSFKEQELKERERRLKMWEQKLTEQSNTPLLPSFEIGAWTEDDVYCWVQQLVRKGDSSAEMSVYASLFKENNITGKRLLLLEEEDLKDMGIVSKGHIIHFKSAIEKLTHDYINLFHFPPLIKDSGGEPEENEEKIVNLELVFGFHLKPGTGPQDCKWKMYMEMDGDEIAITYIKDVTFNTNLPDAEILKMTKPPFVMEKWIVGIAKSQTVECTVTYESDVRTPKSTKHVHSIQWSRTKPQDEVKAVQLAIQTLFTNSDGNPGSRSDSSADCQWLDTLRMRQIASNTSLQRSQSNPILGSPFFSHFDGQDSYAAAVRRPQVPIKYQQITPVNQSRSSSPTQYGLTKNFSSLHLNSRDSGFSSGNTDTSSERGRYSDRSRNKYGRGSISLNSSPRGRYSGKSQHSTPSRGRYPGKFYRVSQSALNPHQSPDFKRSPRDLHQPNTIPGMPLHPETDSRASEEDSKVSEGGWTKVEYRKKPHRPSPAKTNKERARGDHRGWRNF
# Sequence of UniProt Q9H1H9 (Q9H1H9 whole entry, looked up): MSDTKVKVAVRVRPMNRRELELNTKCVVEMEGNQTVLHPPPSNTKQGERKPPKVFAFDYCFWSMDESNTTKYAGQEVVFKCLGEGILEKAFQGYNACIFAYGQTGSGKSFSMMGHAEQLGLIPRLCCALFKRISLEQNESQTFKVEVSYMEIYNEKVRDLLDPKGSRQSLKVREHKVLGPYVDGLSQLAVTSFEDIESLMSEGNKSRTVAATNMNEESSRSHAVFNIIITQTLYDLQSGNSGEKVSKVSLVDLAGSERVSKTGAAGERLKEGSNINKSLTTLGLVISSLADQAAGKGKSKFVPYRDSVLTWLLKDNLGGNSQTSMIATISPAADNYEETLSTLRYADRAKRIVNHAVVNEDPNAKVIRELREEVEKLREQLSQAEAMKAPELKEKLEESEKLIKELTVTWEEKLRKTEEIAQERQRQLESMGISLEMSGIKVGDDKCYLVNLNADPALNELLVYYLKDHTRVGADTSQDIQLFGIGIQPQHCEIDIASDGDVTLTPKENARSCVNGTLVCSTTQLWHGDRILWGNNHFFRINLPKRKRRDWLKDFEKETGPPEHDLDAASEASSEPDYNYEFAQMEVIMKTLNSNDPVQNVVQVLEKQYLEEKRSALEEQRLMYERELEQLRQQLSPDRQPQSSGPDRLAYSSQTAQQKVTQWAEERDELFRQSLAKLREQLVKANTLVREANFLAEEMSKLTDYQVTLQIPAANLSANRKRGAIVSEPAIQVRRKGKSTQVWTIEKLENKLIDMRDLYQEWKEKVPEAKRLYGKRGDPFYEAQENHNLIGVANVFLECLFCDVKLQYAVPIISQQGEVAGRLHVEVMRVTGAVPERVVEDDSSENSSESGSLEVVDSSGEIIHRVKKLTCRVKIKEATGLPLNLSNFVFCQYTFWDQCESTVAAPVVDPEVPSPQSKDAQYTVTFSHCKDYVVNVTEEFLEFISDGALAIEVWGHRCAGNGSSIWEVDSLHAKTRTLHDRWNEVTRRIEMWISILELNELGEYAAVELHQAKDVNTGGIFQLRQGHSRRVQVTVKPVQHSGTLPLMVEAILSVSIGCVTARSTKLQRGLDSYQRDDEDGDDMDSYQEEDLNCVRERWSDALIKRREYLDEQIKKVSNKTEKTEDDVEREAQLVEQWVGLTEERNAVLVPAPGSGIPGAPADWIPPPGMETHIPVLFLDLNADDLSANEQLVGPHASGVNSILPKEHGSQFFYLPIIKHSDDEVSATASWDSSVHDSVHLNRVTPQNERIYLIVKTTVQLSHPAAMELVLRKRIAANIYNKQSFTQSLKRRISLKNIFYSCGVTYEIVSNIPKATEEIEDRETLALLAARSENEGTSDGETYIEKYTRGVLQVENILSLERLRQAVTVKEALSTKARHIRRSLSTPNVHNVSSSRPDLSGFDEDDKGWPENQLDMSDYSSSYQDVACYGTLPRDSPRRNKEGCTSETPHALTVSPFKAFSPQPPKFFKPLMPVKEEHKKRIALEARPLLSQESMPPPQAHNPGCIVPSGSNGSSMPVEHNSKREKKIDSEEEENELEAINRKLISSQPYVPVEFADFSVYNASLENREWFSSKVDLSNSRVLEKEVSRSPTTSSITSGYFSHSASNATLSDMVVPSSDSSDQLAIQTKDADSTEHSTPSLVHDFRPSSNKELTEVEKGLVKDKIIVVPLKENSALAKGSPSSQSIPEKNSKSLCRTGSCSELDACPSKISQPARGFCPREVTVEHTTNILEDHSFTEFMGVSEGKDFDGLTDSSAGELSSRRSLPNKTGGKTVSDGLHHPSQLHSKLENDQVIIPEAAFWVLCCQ
# Sequence of UniProt Q8WVP7 (Q8WVP7 whole entry, looked up): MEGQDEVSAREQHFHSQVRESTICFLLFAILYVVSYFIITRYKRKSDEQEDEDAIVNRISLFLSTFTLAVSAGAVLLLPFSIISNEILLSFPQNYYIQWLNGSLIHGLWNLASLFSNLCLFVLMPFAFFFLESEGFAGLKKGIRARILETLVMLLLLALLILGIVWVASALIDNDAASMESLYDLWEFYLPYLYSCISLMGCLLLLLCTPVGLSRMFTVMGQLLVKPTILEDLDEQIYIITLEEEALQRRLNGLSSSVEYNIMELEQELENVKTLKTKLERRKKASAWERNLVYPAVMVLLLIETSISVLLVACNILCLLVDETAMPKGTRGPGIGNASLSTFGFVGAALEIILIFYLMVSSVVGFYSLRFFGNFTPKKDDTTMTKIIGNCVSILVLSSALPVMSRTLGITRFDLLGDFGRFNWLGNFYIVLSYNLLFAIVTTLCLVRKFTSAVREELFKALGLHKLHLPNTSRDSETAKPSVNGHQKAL
# Sequence of UniProt O95819 (O95819 whole entry, looked up): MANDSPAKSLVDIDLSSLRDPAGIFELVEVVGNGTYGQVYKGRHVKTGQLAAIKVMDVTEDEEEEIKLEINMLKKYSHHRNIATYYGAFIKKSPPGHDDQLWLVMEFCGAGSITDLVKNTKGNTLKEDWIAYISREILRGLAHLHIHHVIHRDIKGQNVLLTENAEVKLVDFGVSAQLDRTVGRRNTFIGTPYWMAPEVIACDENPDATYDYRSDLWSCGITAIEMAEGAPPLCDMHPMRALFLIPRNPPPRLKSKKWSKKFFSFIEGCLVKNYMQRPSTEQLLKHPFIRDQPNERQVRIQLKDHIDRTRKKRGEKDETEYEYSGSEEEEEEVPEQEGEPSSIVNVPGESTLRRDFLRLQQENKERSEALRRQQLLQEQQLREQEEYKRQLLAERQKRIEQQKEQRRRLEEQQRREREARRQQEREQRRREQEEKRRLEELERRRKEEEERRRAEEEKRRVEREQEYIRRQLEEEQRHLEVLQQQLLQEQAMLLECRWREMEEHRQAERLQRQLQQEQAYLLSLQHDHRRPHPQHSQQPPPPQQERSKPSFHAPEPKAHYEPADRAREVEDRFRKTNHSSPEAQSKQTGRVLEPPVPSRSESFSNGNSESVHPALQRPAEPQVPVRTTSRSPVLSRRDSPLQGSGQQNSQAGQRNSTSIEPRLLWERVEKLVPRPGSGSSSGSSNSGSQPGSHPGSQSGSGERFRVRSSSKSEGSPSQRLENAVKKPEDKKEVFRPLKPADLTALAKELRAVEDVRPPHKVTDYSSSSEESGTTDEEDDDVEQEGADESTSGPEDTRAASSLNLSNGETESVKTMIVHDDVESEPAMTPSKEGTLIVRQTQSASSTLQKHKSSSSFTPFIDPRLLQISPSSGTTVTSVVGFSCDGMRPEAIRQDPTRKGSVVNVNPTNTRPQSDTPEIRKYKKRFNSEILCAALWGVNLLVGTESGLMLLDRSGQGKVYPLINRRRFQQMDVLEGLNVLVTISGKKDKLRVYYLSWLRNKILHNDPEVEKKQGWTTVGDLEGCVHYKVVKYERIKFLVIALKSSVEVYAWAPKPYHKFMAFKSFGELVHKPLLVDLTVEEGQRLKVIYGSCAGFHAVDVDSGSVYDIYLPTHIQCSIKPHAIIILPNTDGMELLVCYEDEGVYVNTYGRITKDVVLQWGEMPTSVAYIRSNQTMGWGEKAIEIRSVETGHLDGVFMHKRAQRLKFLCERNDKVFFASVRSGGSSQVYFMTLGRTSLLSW
# Sequence of UniProt Q6UB28 (Q6UB28 whole entry, looked up): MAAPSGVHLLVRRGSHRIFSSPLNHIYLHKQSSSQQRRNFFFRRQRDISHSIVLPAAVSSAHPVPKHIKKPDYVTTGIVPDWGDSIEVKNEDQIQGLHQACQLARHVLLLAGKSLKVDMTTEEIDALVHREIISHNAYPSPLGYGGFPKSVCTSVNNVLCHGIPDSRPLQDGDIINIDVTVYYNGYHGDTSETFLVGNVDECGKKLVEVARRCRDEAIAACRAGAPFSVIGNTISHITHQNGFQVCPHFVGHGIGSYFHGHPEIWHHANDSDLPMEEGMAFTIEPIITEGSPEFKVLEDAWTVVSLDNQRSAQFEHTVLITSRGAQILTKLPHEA
# Sequence of UniProt Q9Y287 (Q9Y287 whole entry, looked up): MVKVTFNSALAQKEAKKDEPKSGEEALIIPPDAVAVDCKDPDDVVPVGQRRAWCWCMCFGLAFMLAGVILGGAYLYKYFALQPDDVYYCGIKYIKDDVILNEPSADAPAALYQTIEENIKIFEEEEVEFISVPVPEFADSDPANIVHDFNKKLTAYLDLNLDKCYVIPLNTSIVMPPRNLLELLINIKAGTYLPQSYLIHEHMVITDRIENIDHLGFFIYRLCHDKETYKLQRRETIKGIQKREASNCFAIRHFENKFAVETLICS
Target,log2 fold change [1],log2 fold change [2],log2 fold change [3],log2 fold change [4],log2 fold change (entinostat),log2 fold change (citarinostat),log2 fold change (silmitasertib),log2 fold change [5],log2 fold change [6],log2 fold change (entospletinib),log2 fold change (vorinostat)
IL27RA (UniProt Q6UWB1),-0.077,-0.091,-0.116,-0.123,0.016,0.082,0.009,0.154,-0.172,0.112,–
KIF13A isoform 4 (UniProt Q9H1H9),-0.034,-0.165,–,–,0.303,–,–,–,–,–,–
LONP2 (UniProt Q86WA8),0.094,0.024,-0.279,0.041,-0.05,-0.069,0.105,-0.007,-0.219,-0.001,-0.006
MAP4K4 isoform 3 (UniProt O95819),-0.199,-0.154,-0.204,-0.013,0.07,0.044,-0.024,–,-0.179,-0.019,0.075
LMBR1 isoform 3 (UniProt Q8WVP7),0.047,-0.11,-0.104,-0.048,0.071,–,0.014,-0.141,–,–,-0.016
MAP4 isoform 5 (UniProt P27816),0.135,0.087,0.109,–,0.075,-0.121,0.012,0.423 (active),0.074,-0.07,–
ITM2B (UniProt Q9Y287),-0.036,0.091,-0.144,0.021,-0.083,-0.006,0.38 (active),0.109,-0.178,-0.011,–
MASTL (UniProt Q96GX5),0.123,-0.018,0.144,-0.004,0.053,-0.018,0.123,0.039,0.002,-0.014,–
MFAP3 (UniProt P55082),0.043,-0.04,–,-0.09,-0.052,–,–,-0.243,–,–,–
LUZP1 (UniProt Q86V48),0.055,0.089,0.087,0.058,-0.081,–,0.114,0.084,–,–,-0.119
"LRBA, A0A494BZW2",0.036,-0.031,-0.114,–,0.232,0.03,0.011,0.063,0.028,-0.025,-0.032
MAP3K20 isoform 2 (UniProt Q9NYL2),0.09,-0.041,0.099,–,0.056,–,0.009,-0.008,–,–,–
METAP1D (UniProt Q6UB28),0.061,0.252,-0.033,0.073,-0.071,0.098,0.064,-0.099,-0.04,0.026,–
MAN2B2 (UniProt Q9Y2E5),0.063,-0.099,-0.262,0.089,-0.018,0.089,-0.029,-0.058,-0.005,0.004,–
MAPK7 (UniProt Q13164),–,-0.25,–,–,–,–,–,0,–,–,-0.069
MAP2K5 (UniProt Q13163),–,-0.025,–,–,–,–,–,–,–,–,–
